Screening data deposited in PubChem by National Center for Advancing Translational Sciences (NCATS).
Hits are enriched below; roughly 3.8% of the tested compounds scored in any of these assays.
ATXN viability – reduces viability in counter-screen for ATXN expression inhibitors; hit rate 0.49% among 400,000; S2 cells (HEK-293 line with an ATXN2-luciferase reporter) viability, CellTiter-Fluor protease fluorescence, 24 h; Potency, µM (series often up to 56.7 µM), usual class: cytotoxic; further: nearly all actives have a fitted effect of over 40% in size
ATXN2 expr inh – inhibitors of ATXN2 expression | HEK-293 ATXN2-luciferase reporter, luminescence, 24 h | Potency, µM (series often up to 57 µM), for the others: at the top dose activity change, negative = inhibition, hits mostly inhibitors | hit rate 0.72% among 360,000 | AID 1745845; further: on the % scale 0 is the no-effect control and ±100 the full control effect; nearly all actives have a fitted effect of over 55% in size
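ATXN2-luciferase reporter cells (luciferase flanked by upstream and downstream ATXN2 gene portions) were treated 24 h at 37 °C with compounds at up to 57 uM. SteadyGlo luminescence gave expression; GF-AFC fluorescence gave viability.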
HT1080-NT tox – kills 2HG-producing HT-1080-NT fibrosarcoma cells; HT-1080-NT fibrosarcoma viability, CellTiter-Glo ATP luminescence, 48 h; Potency, µM (series often up to 46.1 µM), inactives show top-dose activity, negative = less viability, usual class: cytotoxic; hit rate 1.6% among 360,000; AID 686970;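 further: NT is the 2HG producing partner of a matched IDH1 knockdown line; 0% = DMSO-treated cells and -100% = media-only wells without cells; nearly all actives have a fitted effect of over 55% in size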
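HT-1080-NT fibrosarcoma cells (2HG-overproducing), 750 cells/well in RPMI with 5% FBS, dosed after 2 h and incubated 48 h at 37C. CellTiter-Glo luminescence normalized to DMSO and no-cell wells; concentration-response curves fitted and classed.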
HT1080 IDH1KD tx – toxicity to HT-1080 IDH1 knockdown cells (counter line). HT-1080 IDH1 knockdown viability, ATP luminescence, 48 h. Potency, µM (doses to about 46.1 µM), inactives show at the highest dose activity, negative = toxicity, usual class: cytotoxic. hit rate 2% among 360,000;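 further: 0% = DMSO wells and -100% = cell-free medium wells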
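Cytotoxicity counter-line: IDH1KD HT-1080, 48 h, CellTiter-Glo. Curves classed by r2, magnitude and activity.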
TGFb SMAD3 inh – inhibitors of TGF-b signaling | Potency, µM (series often up to 46.1 µM), for inactives: at the highest dose activity, negative = inhibition, actives largely listed as inhibitors | AID 588855 | hit rate 1.2% among 410,000 | HepG2 CAGA-GFP TGF-b/SMAD3 reporter, GFP fluorescence, 18 h; TGF-beta stimulated, 500 pg/mL final; further: on the % scale 0 is the no-effect control and ±100 the full control effect; nearly all actives have a fitted effect of over 65% in size
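Per well, imaged GFP fluorescence of HEPG2 CAGA-GFP cells gives the signal; cells get compound, then TGF-beta (500 pg/mL final), 18 h at 37 degrees C; %Activity versus -TGF-beta and +DMSO controls.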
HepG2 viability – counter-screen for TGF-b inhibitors: cytotoxicity in HepG2 cells; AID 588856; HepG2 CAGA-GFP viability, ATP luminescence, 18 h; Potency, µM (titrated, usually from 46.1 µM), inactives show top-dose activity change, negative = cytotoxicity, hits mostly cytotoxic; hit rate 0.76% among 410,000
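CellTiter-Glo luminescence gave cytotoxicity after 18 hours at 37 degrees C. The cells were HepG2 CAGA-GFP in 1% FBS DMEM, stimulated with 500 pg/mL TGF-beta after compound addition. %Activity was normalised to no-cell wells (complete cell-killing) and DMSO (no toxicity), and curves were fitted and classified.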
* hit, by the source's call; i = inactive; u = inconclusive; x = no result given. The call rests on the fitted dose curve; in most records, active means well fitted curve in the direction sought with a large enough effect; inconclusive means small, poorly fitted or top-dose-only effect, or another doubt; inactive means no such curve, though single readings can be large; an effect the other way counts as inactive or inconclusive. Potency means the concentration at half of the fitted maximal effect.

SMILES	ATXN viability	ATXN2 expr inh	HT1080-NT tox	HT1080 IDH1KD tx	TGFb SMAD3 inh	HepG2 viability
CC(C)OCCCNC(=O)c1ccc2c(c1)NC(=O)c1ccccc1S2	i	-6%	-11%	u	u	-28%
COc1ccccc1-c1ccnc(-n2ncc(C(=O)NCc3cccc(C)n3)c2C)n1	i	x	x	x	x	x
COc1cc(C2CC(=O)Nc3cc4c(cc32)OCCO4)cc(OC)c1O (stereo not drawn)	i	-24%	x	x	u	-3%
Cc1cc(C)c(NC(=O)Cc2csc(C)n2)c(Cl)c1	x	x	x	x	-20%	-2%
COc1cc(=O)n2c(c1C(=O)N(C)Cc1cscn1)CCN(C(=O)c1cccc(C)c1C)CC2	i	x	x	x	x	x
Clc1ccccc1OCCN1CCCCC1	i	-20%	14%	u	3%	-18%
CNc1ccc(/C=C2\C=Cc3ccccc32)cc1Cl	x	x	x	x	u	-22%
CCC(C)NC(=O)C1=CC(c2ccc3c(c2)OCO3)=NS(=O)(=O)N1C (stereo not drawn)	i	-6%	x	x	-22%	1%
COc1ccc(NC(C)C(=O)N/N=C/c2ccc([N+](=O)[O-])s2)cc1 (stereo not drawn)	u	u	-21%	-4%	13µM*	18µM*
CCCCNC(=O)C1CCN(C(=O)N2CC(C)Oc3ccc(Cl)cc32)CC1 (stereo not drawn)	x	x	x	x	-29%	-21%
CCCCC1C(=O)N(c2ccccc2)N(c2ccc(O)cc2)C1=O (stereo not drawn)	7.9µM*	5.6µM*	u	9%	5.6µM*	8.9µM*
CCOC(=O)c1cnc(N2CCN(c3ccc(C)cc3C)CC2)c2ccccc12	x	x	x	x	13%	12%
CC(=O)N1CCc2c(sc3c2c(=O)n(CCc2ccccc2)c(=O)n3Cc2ccc(F)cc2)C1	u	u	x	x	11µM*	-63%
Cc1ccc(CCC(=O)Nc2ncc(Cc3cccc(Cl)c3Cl)s2)o1	u	0%	0.73µM*	u	u	1%
COc1ccc2c(Sc3ccc(Cl)cc3)c(C(=O)N3CCCCC3)[nH]c2c1	u	-11%	x	x	u	-99%
Oc1cc(O)c(/C=C/c2ccnc3ccccc23)c(O)c1	x	x	x	x	-1%	4%
O=C(COc1ccc(Cl)cc1)NCCc1csc(-c2ccc(C(F)(F)F)cc2)n1	x	x	x	x	-5%	-66%
CNc1nc(-c2ccccc2)c(-c2ccccc2)s1	x	x	1%	4%	x	x
O=c1c2ccccc2nc(-c2ccc(Cl)cc2)n1CCCCOc1ccc(F)cc1	i	6%	x	x	4%	-16%
COc1ccc(CCNc2oc(COc3ccc(F)cc3)nc2C#N)cc1	i	-4%	-29%	-24%	16µM*	-43%
COc1cc(C2c3c(-c4ccccc4O)n[nH]c3C(=O)N2CCO)ccc1OCc1ccccc1 (stereo not drawn)	x	x	x	x	-25%	-18%
CC(C)CCCCCCNC(=S)Nc1ccc(S(=O)(=O)N2CCOCC2)cc1	u	u	u	u	20µM*	-65%
O=C(N/N=C/c1cc([N+](=O)[O-])ccc1O)Nc1ccccc1	i	-42%	u	16µM*	-7%	-25%
Cc1ccc(C(=O)Nc2ncc([N+](=O)[O-])s2)cc1	u	2.8µM*	18µM*	23µM*	u	-70%
Cc1ccccc1Nc1nc(N)nc(CCl)n1	u	-38%	1.2µM*	15µM*	-16%	1%
SMILES	ATXN viability	ATXN2 expr inh	HT1080-NT tox	HT1080 IDH1KD tx	TGFb SMAD3 inh	HepG2 viability
Cc1ccc(-c2noc(-c3nnn(CC(=O)Nc4cccc(C(F)(F)F)c4)c3N)n2)cc1	x	x	x	x	x	-10%
Cc1ccc(/C=C2/SC(=S)N(CCCC(=O)Nc3ccc(O)cc3)C2=O)cc1	u	2.5µM*	16µM*	21µM*	u	-52%
CC(=O)Nc1cc(-c2ccccc2CN(C)C)cn2c(-c3ccc(C(C)=O)cc3)cnc12	i	-10%	18µM*	u	-19%	-14%
CCSC1=NC(C)(C)C=C(/C=C/c2ccc(Cl)cc2Cl)N1	i	-6%	16µM*	u	u	-38%
COC(=O)[C@H](Cc1ccccc1)NC(=O)N1CCCCCC1	i	17%	7%	8%	1%	-2%
Nc1ccccc1Oc1ccc2ccccc2c1	i	x	2%	-9%	16µM*	-35%
COc1ccc(C(=O)c2sc(Nc3ccccc3F)nc2N)cc1	u	x	13%	3%	-21%	5%
O=C(CN(c1ccc(Cl)c(C(F)(F)F)c1)S(=O)(=O)c1ccccc1)Nc1cccnc1	u	u	x	x	11µM*	-14%
CCCCNc1c(-c2ccc(OC)c(SC(C)CC)c2)nc2cnccn12 (stereo not drawn)	x	u	-8%	0%	u	-77%
COc1cc2cc(CNc3ccccc3)c(=O)n(CC(=O)Nc3ccccc3)c2cc1OC	x	13%	x	x	u	-30%
C(=Nc1ccc(/C=C/c2ccnc3ccccc23)cc1)c1ccco1	x	x	x	x	-2%	-30%
Brc1ccc(N/N=C(/N=Nc2nn[nH]n2)c2ccccc2)cc1	x	x	u	2.9µM*	u	4%
CC(C)Cn1c(/C=N/Nc2nc3ccccc3[nH]2)nc2ccccc21	u	4.5µM*	u	u	u	-18%
Nc1ccc(/C=C/c2cccc3cccnc23)cc1	x	x	x	x	11%	-2%
